Test results published in PMC11006913.
Residue numbers refer to the chain shown, from its start.

Key:
Assay in all cases: PBM; 200 nM protein, PBS
Settings in all cases: dsDNA, one strand shown
HOXB4 [1] = molecular target: HOXB4 (Homo sapiens, UniProt P17483 148-234)
VENTX [2] = molecular target: T1, VENTX (Homo sapiens, UniProt O95231 78-163, R121Q)
T1 sequence: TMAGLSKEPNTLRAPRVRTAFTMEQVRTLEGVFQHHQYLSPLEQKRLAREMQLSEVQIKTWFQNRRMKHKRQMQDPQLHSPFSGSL

HOXA4 [3] = molecular target: HOXA4 (Homo sapiens, UniProt Q00056 201-287, W262R)
PRRX1 [4] = molecular target: PRRX1 (Homo sapiens, UniProt P54821 80-166, F113S)
VENTX [5] = molecular target: T2, VENTX (Homo sapiens, UniProt O95231 78-163, Y115F)
T2 sequence: T1 sequence with Y38F, Q44R

HOXB6 = HOXB6 (Homo sapiens, UniProt P17509 132-218, K202E)
HOXA2 = HOXA2 (Homo sapiens, UniProt O43364 129-215, R185T)
HOXA4 [6] = molecular target: HOXA4 (Homo sapiens, UniProt Q00056 201-287, R217L)
HOXB4 [7] = molecular target: HOXB4 (Homo sapiens, UniProt P17483 148-234, V174I)
MSX2 [8] = molecular target: MSX2 (Homo sapiens, UniProt P35548 130-214, R199I)
PAX4 [9] = molecular target: T3, PAX4 (Homo sapiens, UniProt O43316 9-242, R200Q)
T3 sequence: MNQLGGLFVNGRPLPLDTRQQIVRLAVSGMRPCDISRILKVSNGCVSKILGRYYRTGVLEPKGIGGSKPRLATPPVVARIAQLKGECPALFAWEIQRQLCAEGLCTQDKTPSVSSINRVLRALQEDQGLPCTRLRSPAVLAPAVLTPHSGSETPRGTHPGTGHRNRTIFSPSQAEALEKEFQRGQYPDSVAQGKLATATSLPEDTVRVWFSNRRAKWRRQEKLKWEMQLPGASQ

PAX4 [10] = molecular target: T4, PAX4 (Homo sapiens, UniProt O43316 9-242, F177V)
T4 sequence: T3 sequence with F169V, Q192R

HOXA4 [11] = molecular target: HOXA4 (Homo sapiens, UniProt Q00056 201-287)
MSX2 [12] = molecular target: MSX2 (Homo sapiens, UniProt P35548 130-214)
PAX4 [13] = molecular target: T5, PAX4 (Homo sapiens, UniProt O43316 9-242, F177Y)
T5 sequence: T3 sequence with F169Y, Q192R

MSX2 [14] = molecular target: MSX2 (Homo sapiens, UniProt P35548 130-214, F161Y)
VAX1 [15] = molecular target: VAX1 (Homo sapiens, UniProt Q5SQQ9 86-172, T142I)
HOXA4 [16] = molecular target: HOXA4 (Homo sapiens, UniProt Q00056 201-287, W262F)
PRRX1 [17] = molecular target: PRRX1 (Homo sapiens, UniProt P54821 80-166)
VAX1 [18] = molecular target: VAX1 (Homo sapiens, UniProt Q5SQQ9 86-172, K157R)
Sequence of VAX1 (Homo sapiens, UniProt Q5SQQ9 86-172, K157R) (Q5SQQ9 86-172 K157R): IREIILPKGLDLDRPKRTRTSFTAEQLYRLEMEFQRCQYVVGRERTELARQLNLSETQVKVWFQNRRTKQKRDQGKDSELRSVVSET

Sequence of HOXB4 (Homo sapiens, UniProt P17483 148-234) (P17483 148-234): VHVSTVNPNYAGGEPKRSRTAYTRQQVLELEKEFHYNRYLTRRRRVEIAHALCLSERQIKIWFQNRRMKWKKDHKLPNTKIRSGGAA
Sequence of HOXA4 (Homo sapiens, UniProt Q00056 201-287, R217L) (Q00056 201-287 R217L): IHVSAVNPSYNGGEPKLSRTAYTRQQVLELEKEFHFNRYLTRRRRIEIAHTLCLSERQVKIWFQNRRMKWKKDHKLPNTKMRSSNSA
Sequence of PRRX1 (Homo sapiens, UniProt P54821 80-166) (P54821 80-166): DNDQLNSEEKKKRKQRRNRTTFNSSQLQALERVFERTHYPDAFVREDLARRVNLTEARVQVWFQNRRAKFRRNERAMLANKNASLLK
Sequence of MSX2 (Homo sapiens, UniProt P35548 130-214, R199I) (P35548 130-214 R199I): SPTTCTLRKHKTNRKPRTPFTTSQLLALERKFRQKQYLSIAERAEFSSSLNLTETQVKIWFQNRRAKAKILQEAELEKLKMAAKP
Sequence of HOXB6 (P17509 132-218 K202E): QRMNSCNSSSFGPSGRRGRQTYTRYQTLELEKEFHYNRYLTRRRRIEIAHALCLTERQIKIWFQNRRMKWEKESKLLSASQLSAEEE
Sequence of HOXA4 (Homo sapiens, UniProt Q00056 201-287, W262R) (Q00056 201-287 W262R): as the sequence (Q00056 201-287 R217L) above, with L17R, W62R counted along it
Sequence of PRRX1 (Homo sapiens, UniProt P54821 80-166, F113S) (P54821 80-166 F113S): as the sequence (P54821 80-166) above, with F34S counted along it
Sequence of HOXA4 (Homo sapiens, UniProt Q00056 201-287) (Q00056 201-287): as the sequence (Q00056 201-287 R217L) above, with L17R counted along it
Sequence of VAX1 (Homo sapiens, UniProt Q5SQQ9 86-172, T142I) (Q5SQQ9 86-172 T142I): as the sequence (Q5SQQ9 86-172 K157R) above, with T57I, R72K counted along it
Sequence of MSX2 (Homo sapiens, UniProt P35548 130-214) (P35548 130-214): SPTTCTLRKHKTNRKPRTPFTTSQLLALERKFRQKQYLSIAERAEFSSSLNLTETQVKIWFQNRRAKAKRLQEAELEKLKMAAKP
Sequence of HOXA2 (O43364 129-215 R185T): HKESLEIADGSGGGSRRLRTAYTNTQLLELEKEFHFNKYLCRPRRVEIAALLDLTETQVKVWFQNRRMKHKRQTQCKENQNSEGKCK
Sequence of HOXB4 (Homo sapiens, UniProt P17483 148-234, V174I) (P17483 148-234 V174I): as the sequence (P17483 148-234) above, with V27I counted along it
Sequence of MSX2 (Homo sapiens, UniProt P35548 130-214, F161Y) (P35548 130-214 F161Y): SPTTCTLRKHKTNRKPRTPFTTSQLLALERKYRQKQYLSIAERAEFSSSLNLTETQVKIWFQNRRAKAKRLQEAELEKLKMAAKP
Sequence of HOXA4 (Homo sapiens, UniProt Q00056 201-287, W262F) (Q00056 201-287 W262F): as the sequence (Q00056 201-287 R217L) above, with L17R, W62F counted along it

GTAATTAA
binding signal (HOXB4 [1]): 13.5 upbm affinity estimate (log intensity, higher = more binding, comparable within an allelic series)
binding signal (VENTX [2]): 12.4 upbm affinity estimate (log intensity, higher = more binding, comparable within an allelic series)
binding signal (HOXA4 [3]): 10.9 upbm affinity estimate (log intensity, higher = more binding, comparable within an allelic series)
binding signal (PRRX1 [4]): 11.8 upbm affinity estimate (log intensity, higher = more binding, comparable within an allelic series)
binding signal (VENTX [5]): 12.4 upbm affinity estimate (log intensity, higher = more binding, comparable within an allelic series)
binding signal (HOXB6): 10.3 upbm affinity estimate (log intensity, higher = more binding, comparable within an allelic series)
binding signal (HOXA2): 13.9 upbm affinity estimate (log intensity, higher = more binding, comparable within an allelic series)
binding signal (HOXA4 [6]): 13.3 upbm affinity estimate (log intensity, higher = more binding, comparable within an allelic series)
binding signal (HOXB4 [7]): 14.3 upbm affinity estimate (log intensity, higher = more binding, comparable within an allelic series)
binding signal (MSX2 [8]): 13.2 upbm affinity estimate (log intensity, higher = more binding, comparable within an allelic series)
binding signal (PAX4 [9]): 12.5 upbm affinity estimate (log intensity, higher = more binding, comparable within an allelic series)
binding signal (PAX4 [10]): 10.8 upbm affinity estimate (log intensity, higher = more binding, comparable within an allelic series)
binding signal (HOXA4 [11]): 14.3 upbm affinity estimate (log intensity, higher = more binding, comparable within an allelic series)
binding signal (MSX2 [12]): 14.1 upbm affinity estimate (log intensity, higher = more binding, comparable within an allelic series)
binding signal (PAX4 [13]): 11.3 upbm affinity estimate (log intensity, higher = more binding, comparable within an allelic series)
binding signal (MSX2 [14]): 13.7 upbm affinity estimate (log intensity, higher = more binding, comparable within an allelic series)
binding signal (VAX1 [15]): 13.9 upbm affinity estimate (log intensity, higher = more binding, comparable within an allelic series)
binding signal (HOXA4 [16]): 12.9 upbm affinity estimate (log intensity, higher = more binding, comparable within an allelic series)
binding signal (PRRX1 [17]): 13.6 upbm affinity estimate (log intensity, higher = more binding, comparable within an allelic series)
binding signal (VAX1 [18]): 13.9 upbm affinity estimate (log intensity, higher = more binding, comparable within an allelic series)

ATAATTAA
binding signal (HOXB4 [1]): 13.6 upbm affinity estimate (log intensity, higher = more binding, comparable within an allelic series)
binding signal (VENTX [2]): 12.1 upbm affinity estimate (log intensity, higher = more binding, comparable within an allelic series)
binding signal (HOXA4 [3]): 10.9 upbm affinity estimate (log intensity, higher = more binding, comparable within an allelic series)
binding signal (PRRX1 [4]): 12 upbm affinity estimate (log intensity, higher = more binding, comparable within an allelic series)
binding signal (VENTX [5]): 12 upbm affinity estimate (log intensity, higher = more binding, comparable within an allelic series)
binding signal (HOXB6): 10.3 upbm affinity estimate (log intensity, higher = more binding, comparable within an allelic series)
binding signal (HOXA2): 13.6 upbm affinity estimate (log intensity, higher = more binding, comparable within an allelic series)
binding signal (HOXA4 [6]): 13 upbm affinity estimate (log intensity, higher = more binding, comparable within an allelic series)
binding signal (HOXB4 [7]): 14.4 upbm affinity estimate (log intensity, higher = more binding, comparable within an allelic series)
binding signal (MSX2 [8]): 13 upbm affinity estimate (log intensity, higher = more binding, comparable within an allelic series)
binding signal (PAX4 [9]): 12.3 upbm affinity estimate (log intensity, higher = more binding, comparable within an allelic series)
binding signal (PAX4 [10]): 10.8 upbm affinity estimate (log intensity, higher = more binding, comparable within an allelic series)
binding signal (HOXA4 [11]): 14.3 upbm affinity estimate (log intensity, higher = more binding, comparable within an allelic series)
binding signal (MSX2 [12]): 13.9 upbm affinity estimate (log intensity, higher = more binding, comparable within an allelic series)
binding signal (PAX4 [13]): 11.2 upbm affinity estimate (log intensity, higher = more binding, comparable within an allelic series)
binding signal (MSX2 [14]): 13.5 upbm affinity estimate (log intensity, higher = more binding, comparable within an allelic series)
binding signal (VAX1 [15]): 13.7 upbm affinity estimate (log intensity, higher = more binding, comparable within an allelic series)
binding signal (HOXA4 [16]): 12.6 upbm affinity estimate (log intensity, higher = more binding, comparable within an allelic series)
binding signal (PRRX1 [17]): 13.7 upbm affinity estimate (log intensity, higher = more binding, comparable within an allelic series)
binding signal (VAX1 [18]): 13.5 upbm affinity estimate (log intensity, higher = more binding, comparable within an allelic series)

AATTAATG
binding signal (HOXB4 [1]): 13.4 upbm affinity estimate (log intensity, higher = more binding, comparable within an allelic series)
binding signal (VENTX [2]): 12 upbm affinity estimate (log intensity, higher = more binding, comparable within an allelic series)
binding signal (HOXA4 [3]): 10.6 upbm affinity estimate (log intensity, higher = more binding, comparable within an allelic series)
binding signal (PRRX1 [4]): 11.3 upbm affinity estimate (log intensity, higher = more binding, comparable within an allelic series)
binding signal (VENTX [5]): 11.8 upbm affinity estimate (log intensity, higher = more binding, comparable within an allelic series)
binding signal (HOXB6): 10.1 upbm affinity estimate (log intensity, higher = more binding, comparable within an allelic series)
binding signal (HOXA2): 13 upbm affinity estimate (log intensity, higher = more binding, comparable within an allelic series)
binding signal (HOXA4 [6]): 12.5 upbm affinity estimate (log intensity, higher = more binding, comparable within an allelic series)
binding signal (HOXB4 [7]): 14 upbm affinity estimate (log intensity, higher = more binding, comparable within an allelic series)
binding signal (MSX2 [8]): 12.5 upbm affinity estimate (log intensity, higher = more binding, comparable within an allelic series)
binding signal (PAX4 [9]): 12.3 upbm affinity estimate (log intensity, higher = more binding, comparable within an allelic series)
binding signal (PAX4 [10]): 10.6 upbm affinity estimate (log intensity, higher = more binding, comparable within an allelic series)
binding signal (HOXA4 [11]): 14.1 upbm affinity estimate (log intensity, higher = more binding, comparable within an allelic series)
binding signal (MSX2 [12]): 13.5 upbm affinity estimate (log intensity, higher = more binding, comparable within an allelic series)
binding signal (PAX4 [13]): 11.2 upbm affinity estimate (log intensity, higher = more binding, comparable within an allelic series)
binding signal (MSX2 [14]): 13.2 upbm affinity estimate (log intensity, higher = more binding, comparable within an allelic series)
binding signal (VAX1 [15]): 12.9 upbm affinity estimate (log intensity, higher = more binding, comparable within an allelic series)
binding signal (HOXA4 [16]): 11.9 upbm affinity estimate (log intensity, higher = more binding, comparable within an allelic series)
binding signal (PRRX1 [17]): 13.4 upbm affinity estimate (log intensity, higher = more binding, comparable within an allelic series)
binding signal (VAX1 [18]): 12.8 upbm affinity estimate (log intensity, higher = more binding, comparable within an allelic series)

GGTAATTA
binding signal (HOXB4 [1]): 13.7 upbm affinity estimate (log intensity, higher = more binding, comparable within an allelic series)
binding signal (VENTX [2]): 12.6 upbm affinity estimate (log intensity, higher = more binding, comparable within an allelic series)
binding signal (HOXA4 [3]): 10.9 upbm affinity estimate (log intensity, higher = more binding, comparable within an allelic series)
binding signal (PRRX1 [4]): 11.6 upbm affinity estimate (log intensity, higher = more binding, comparable within an allelic series)
binding signal (VENTX [5]): 12.6 upbm affinity estimate (log intensity, higher = more binding, comparable within an allelic series)
binding signal (HOXB6): 10.4 upbm affinity estimate (log intensity, higher = more binding, comparable within an allelic series)
binding signal (HOXA2): 14.1 upbm affinity estimate (log intensity, higher = more binding, comparable within an allelic series)
binding signal (HOXA4 [6]): 13.2 upbm affinity estimate (log intensity, higher = more binding, comparable within an allelic series)
binding signal (HOXB4 [7]): 14.4 upbm affinity estimate (log intensity, higher = more binding, comparable within an allelic series)
binding signal (MSX2 [8]): 13.3 upbm affinity estimate (log intensity, higher = more binding, comparable within an allelic series)
binding signal (PAX4 [9]): 12.4 upbm affinity estimate (log intensity, higher = more binding, comparable within an allelic series)
binding signal (PAX4 [10]): 10.7 upbm affinity estimate (log intensity, higher = more binding, comparable within an allelic series)
binding signal (HOXA4 [11]): 14.3 upbm affinity estimate (log intensity, higher = more binding, comparable within an allelic series)
binding signal (MSX2 [12]): 14.2 upbm affinity estimate (log intensity, higher = more binding, comparable within an allelic series)
binding signal (PAX4 [13]): 11.1 upbm affinity estimate (log intensity, higher = more binding, comparable within an allelic series)
binding signal (MSX2 [14]): 13.8 upbm affinity estimate (log intensity, higher = more binding, comparable within an allelic series)
binding signal (VAX1 [15]): 14.1 upbm affinity estimate (log intensity, higher = more binding, comparable within an allelic series)
binding signal (HOXA4 [16]): 12.8 upbm affinity estimate (log intensity, higher = more binding, comparable within an allelic series)
binding signal (PRRX1 [17]): 13.5 upbm affinity estimate (log intensity, higher = more binding, comparable within an allelic series)
binding signal (VAX1 [18]): 14.2 upbm affinity estimate (log intensity, higher = more binding, comparable within an allelic series)
